# From PubChem BioAssay
# “And” between values parts separate entries of the source, which are not always exact repeats. Equal values may be shown once. Records with an inconclusive call do not appear. For some of these results: Measured potencies and affinities stand elsewhere. The source made the active and inactive calls.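 How the source made its calls, unless noted: active means compounds killing one labelled cell type while sparing the other, by normalised counts and ratio limits, not self-fluorescent; inactive means the rest.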
# Tests used:
# [1] = polyglutamine-triggered caspase-3 activation inhibitors, cell-based (AID 1583); conditions: polyglutamine-induced caspase-3 activation, cell assay; stronger effect = higher value;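 tested at 10 µM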
# [2] = suppressors of polyQ aggregation in yeast, 75Q-TubU reporter (AID 1593); conditions: Yeast 75Q polyglutamine aggregation reporter
# [3] = rescue of polyQ-huntingtin neuronal dysfunction in worms, whole organism, C. elegans mechanosensory neurons, N-terminal huntingtin (AID 1599); conditions: touch response, stronger effect = higher value
# [4] = inhibitors of mitochondrial cytochrome c release, biochemical, purified mitochondria (AID 1603); conditions: stronger effect = lower value;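 further: mouse liver mitochondria challenged with calcium chloride; signal normalized to the plate average as 100%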
# [5] = inhibitors of polyQ protein aggregation (AID 1604); conditions: polyglutamine-induced protein aggregation inhibition assay; stronger effect = higher value; tested at 2.5 µM
# [6] = enhancers of glutamate uptake in motor neurons, MN-1 cell line (AID 1612); conditions: MN-1 motor neuron cells, stronger effect = higher value;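 further: tested at 1 µM final; 0% = mean of DMSO vehicle wells on each plate; positive means more glutamate uptake than control and negative means less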
# [7] = reducers of polyQ inclusions in PC12 cells, cell-based, NGF-treated PC12, GFPQ80 (AID 1614); conditions: PC12 NGF-treated GFP-polyQ80 inclusion reduction;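 further: lower means fewer inclusions and 0 means no inclusions at all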
# [8] = suppressors of polyglutamine aggregation in yeast, 75Q-TubH (AID 1616); conditions: S. cerevisiae 75Q-TubH polyglutamine aggregation suppression; stronger effect = higher value
# [9] = liver-stage malaria parasite growth inhibition, primary screen, cell-based, HepG2, luciferase luminescence, HepG2 viability (AID 624349; in the data active means parasite load remaining mostly below about 12%, no sharp cut-off; inactive means mostly above about 10%;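 further: 100% = mean of DMSO negative control wells on the same plate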); conditions: P. berghei liver stage in HepG2, luciferase luminescence, concentration not given here; parasite load remaining: stronger effect = lower value; viability: measured here: HepG2 viability without parasites
# [10] = differential killing of epithelial or mesenchymal cells, primary screen, imaging, PC-3E GFP, TEM4-18 mCherry, co-culture (AID 1345086); conditions: imaging cell counts, at 1 µM; for red/green cell ratio (normalised): actives lie on both sides;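 on all read-outs here: cells exposed to compound for 72 h before imaging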;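 on red/green cell ratio (normalised): normalised mesenchymal count divided by normalised epithelial count so high means epithelial killing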
# [11] = system: Aerobactin synthetase IucA (Klebsiella pneumoniae hvKP1); assay: Biochemical IucA enzyme inhibition primary screen of the Spectrum library (AID 1346200; call rule not given here;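 further: 100% = wells without compound and 0% = wells lacking enzyme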); conditions: malachite green pyrophosphate, A620, at 8 µM, stronger effect = lower value
# [12] = sensitizers of A549 cells to miR-34 induction, primary screen, imaging, A549 dox-inducible miR-34, nuclei and caspase counts (AID 1347080;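 active means compounds whose cell count with miR-34 switched on is under 0.7 times the count with it off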); conditions: A549 miR-34 inducible, Hoechst nuclei count, 48 h
# [13] = biological target: Mitogen-activated protein kinase 7 (Homo sapiens) (UniProt Q13164); assay: ERK5 transactivation activators in reporter cells, primary screen, cell-based, HTS (AID 1508626;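 active means luciferase signal above three times the same-plate solvent-only control wells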;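 further: luciferase driven by Gal4-ERK5 fusion binding five Gal4 sites before minimal TATA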); conditions: HeLa Gal4-ERK5 transactivation, 18 h, at 5 µM, stronger effect = higher value
# Mitogen-activated protein kinase 7 (Homo sapiens), sequence (Q13164 whole entry, looked up, the tested form may be a part): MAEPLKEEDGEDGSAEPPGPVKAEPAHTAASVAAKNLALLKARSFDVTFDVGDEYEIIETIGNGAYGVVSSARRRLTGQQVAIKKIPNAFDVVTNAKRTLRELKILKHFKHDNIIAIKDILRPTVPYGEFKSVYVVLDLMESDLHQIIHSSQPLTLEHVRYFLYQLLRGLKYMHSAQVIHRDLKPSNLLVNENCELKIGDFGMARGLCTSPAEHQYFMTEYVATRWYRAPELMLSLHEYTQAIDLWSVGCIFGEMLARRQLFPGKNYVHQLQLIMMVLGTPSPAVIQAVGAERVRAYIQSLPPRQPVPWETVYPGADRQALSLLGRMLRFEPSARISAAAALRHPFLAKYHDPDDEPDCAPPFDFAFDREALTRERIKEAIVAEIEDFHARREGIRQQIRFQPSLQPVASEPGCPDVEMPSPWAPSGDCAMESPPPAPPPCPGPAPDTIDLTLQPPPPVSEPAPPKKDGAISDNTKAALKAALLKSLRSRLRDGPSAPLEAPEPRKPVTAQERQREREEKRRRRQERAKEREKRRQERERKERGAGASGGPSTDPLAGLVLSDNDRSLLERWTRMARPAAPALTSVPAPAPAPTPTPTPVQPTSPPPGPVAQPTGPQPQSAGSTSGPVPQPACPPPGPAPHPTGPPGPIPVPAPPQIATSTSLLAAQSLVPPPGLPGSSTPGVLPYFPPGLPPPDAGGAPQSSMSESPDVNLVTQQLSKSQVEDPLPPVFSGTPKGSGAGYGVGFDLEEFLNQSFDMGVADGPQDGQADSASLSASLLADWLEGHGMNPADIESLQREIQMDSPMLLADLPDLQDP
# [14] = biological target: NAD(+) hydrolase SARM1 (Homo sapiens) (UniProt Q6SZW1); assay: SARM1 TIR NADase inhibitors, cell lysate, NAD-Glo luminescence (AID 1508614;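 active means compound whose remaining NAD level is above about 45 nM, limit read from the data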); conditions: SAM-TIR HEK293T lysate NADase, at 1 µM, stronger effect = higher value
# NAD(+) hydrolase SARM1 (Homo sapiens), sequence (Q6SZW1 whole entry, looked up): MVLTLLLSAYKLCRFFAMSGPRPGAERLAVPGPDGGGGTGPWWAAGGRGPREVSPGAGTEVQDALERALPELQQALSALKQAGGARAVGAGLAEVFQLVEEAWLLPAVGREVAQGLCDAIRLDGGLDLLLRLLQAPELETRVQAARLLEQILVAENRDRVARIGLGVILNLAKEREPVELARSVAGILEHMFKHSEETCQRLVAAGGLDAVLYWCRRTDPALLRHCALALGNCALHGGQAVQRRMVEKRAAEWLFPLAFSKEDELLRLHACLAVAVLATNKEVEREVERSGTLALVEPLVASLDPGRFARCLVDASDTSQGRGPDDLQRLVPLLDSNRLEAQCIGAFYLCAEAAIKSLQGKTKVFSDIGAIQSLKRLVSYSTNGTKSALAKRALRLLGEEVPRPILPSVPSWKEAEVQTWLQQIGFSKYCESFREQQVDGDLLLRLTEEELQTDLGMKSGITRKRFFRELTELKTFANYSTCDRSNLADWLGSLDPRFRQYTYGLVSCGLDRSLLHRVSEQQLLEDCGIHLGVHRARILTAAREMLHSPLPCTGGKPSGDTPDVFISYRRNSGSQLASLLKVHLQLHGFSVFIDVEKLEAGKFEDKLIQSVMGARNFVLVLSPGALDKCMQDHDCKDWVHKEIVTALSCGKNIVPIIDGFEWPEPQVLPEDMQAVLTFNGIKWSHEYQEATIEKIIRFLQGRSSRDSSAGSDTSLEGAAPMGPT
# [15] = biological target: ATP-dependent translocase ABCB1 (Homo sapiens) (UniProt P08183); assay: MDR1 (ABCB1) efflux transporter inhibition, cell-based (AID 377; in the data active means fluorescence slope change above about 50%); conditions: MDR1-expressing cells, fluorescent substrate accumulation slope; stronger effect = higher value; concentration not given here
# ATP-dependent translocase ABCB1 (Homo sapiens), sequence (P08183 whole entry, looked up): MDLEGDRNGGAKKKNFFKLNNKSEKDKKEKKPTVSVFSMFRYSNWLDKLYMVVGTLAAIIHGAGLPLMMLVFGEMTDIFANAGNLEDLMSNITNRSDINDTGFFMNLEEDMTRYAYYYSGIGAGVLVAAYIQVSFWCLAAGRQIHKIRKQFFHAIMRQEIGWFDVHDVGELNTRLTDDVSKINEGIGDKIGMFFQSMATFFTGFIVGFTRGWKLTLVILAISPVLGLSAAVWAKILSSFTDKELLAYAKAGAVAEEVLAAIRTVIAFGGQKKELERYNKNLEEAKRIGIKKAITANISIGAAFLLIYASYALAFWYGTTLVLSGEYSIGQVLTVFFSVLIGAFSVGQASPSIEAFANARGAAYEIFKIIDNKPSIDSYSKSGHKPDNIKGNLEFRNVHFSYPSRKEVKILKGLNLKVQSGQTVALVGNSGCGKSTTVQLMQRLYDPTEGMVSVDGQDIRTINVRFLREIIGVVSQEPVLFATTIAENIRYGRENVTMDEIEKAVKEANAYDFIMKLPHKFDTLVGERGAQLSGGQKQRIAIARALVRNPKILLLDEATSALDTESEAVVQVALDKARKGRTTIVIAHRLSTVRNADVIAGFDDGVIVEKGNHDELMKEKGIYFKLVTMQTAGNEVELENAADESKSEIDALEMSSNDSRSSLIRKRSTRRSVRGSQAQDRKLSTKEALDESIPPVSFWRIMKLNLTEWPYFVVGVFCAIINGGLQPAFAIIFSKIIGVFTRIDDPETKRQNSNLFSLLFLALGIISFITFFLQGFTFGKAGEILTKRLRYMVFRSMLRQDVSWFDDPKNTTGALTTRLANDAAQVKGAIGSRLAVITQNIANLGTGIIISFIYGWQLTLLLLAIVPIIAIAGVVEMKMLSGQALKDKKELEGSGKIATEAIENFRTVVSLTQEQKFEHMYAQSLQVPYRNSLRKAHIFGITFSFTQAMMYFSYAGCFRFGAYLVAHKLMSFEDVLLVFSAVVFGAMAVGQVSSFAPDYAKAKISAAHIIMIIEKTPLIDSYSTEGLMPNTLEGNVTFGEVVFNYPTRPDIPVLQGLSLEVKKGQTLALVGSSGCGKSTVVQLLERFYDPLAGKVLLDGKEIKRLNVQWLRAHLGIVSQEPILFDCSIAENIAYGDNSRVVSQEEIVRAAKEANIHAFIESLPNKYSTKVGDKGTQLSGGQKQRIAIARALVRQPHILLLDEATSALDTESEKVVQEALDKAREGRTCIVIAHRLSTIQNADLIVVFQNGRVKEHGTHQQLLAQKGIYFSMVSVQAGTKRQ
# [16] = hESC survival regulators, cell-based (AID 493140; call rule not given here;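 further: cells exposed to compounds for four days before counting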); conditions: human embryonic stem cell survival screen; stronger effect = higher value
# [17] = survival rescue of mitochondrial mutant cells in low glucose, primary screen, MELAS cybrids, Rieske KO mouse fibroblasts, CellTiter-Glo (AID 1508586;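 active means mean z-score across replicates of 1.96 or higher in either the MELAS or the Rieske mutant cell line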;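 further: z relative to plate mean and SD of compound and empty wells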)
# [18] = viability rescue of complex I mutant cybrids, primary screen, cell-based, galactose medium, ATP luminescence (AID 1645843;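 active means z-score of at least 1.8 in each of two replicates, scored against plate mean and spread of sample wells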;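 further: positive z means more ATP and so rescue of galactose-driven cybrid death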); conditions: complex I mutant cybrid cells, 72 h, stronger effect = higher value
# [19] = measured here: epithelial PC-3E GFP cell survival
# [20] = measured here: mesenchymal TEM4-18 mCherry cell survival
# [21] = measured here: relative caspase fold change +Dox/-Dox
# [22] = measured here: total cells with miR-34 induction, stronger effect = lower value
# [23] = measured here: total cells without miR-34 induction
# [24] = MELAS cybrid survival, CellTiter-Glo 48 h, stronger effect = higher value
# [25] = Rieske KO mouse fibroblast survival, CellTiter-Glo 72 h
structure (smiles),measurement,setting,value
CC[C@H]1CN2CCC1C[C@@H]2[C@@H](O)c1ccnc2ccc(OC)cc12 (some centres not stated),inhibition,[1],-3.48%
same,score,[2],1.22
same,rescue above control,[3],-8.65
same,cytochrome c release ratio,[4],0.67
same,inhibition of aggregation,[5],32.5%
same,glutamate uptake change,[6],1.44%
same,inclusion score,[7],2
same,aggregation suppression score,[8],1.35
same,parasite load remaining,[9],20% (inactive)
same,viability,[9],79.3%
same,red/green cell ratio (normalised),[10],0.99 (inactive)
same,normalised cell number,[10]; [19],1.01
same,normalised cell number,[10]; [20],1
same,activity remaining,[11],117% (inactive)
COC1=CC(=O)OC(/C=C/c2ccccc2)C1 (configuration not stated),red/green cell ratio (normalised),[10],0.84 (inactive)
same,normalised cell number,[10]; [19],0.94
same,normalised cell number,[10]; [20],0.79
same,fold change,[12]; stronger effect = lower value,0.833 (inactive)
same,fold change,[12]; [21],1.16
same,cell count,[12]; [22],4840
same,cell count,[12]; [23],5810
CN1CC(CNC(=O)OCc2ccccc2)CC2c3cccc4c3c(cn4C)CC21 (configuration not stated),inhibition,[1],-46%
same,score,[2],1.1
same,rescue above control,[3],11.5
same,cytochrome c release ratio,[4],0.97
same,inhibition of aggregation,[5],12.2%
same,glutamate uptake change,[6],5.85%
same,aggregation suppression score,[8],1.13
same,red/green cell ratio (normalised),[10],0.64 (inactive)
same,normalised cell number,[10]; [19],1.26
same,normalised cell number,[10]; [20],0.81
same,activity remaining,[11],113% (inactive)
CC[C@@]1(O)C[C@H](O[C@H]2C[C@H](N(C)C)[C@H](O)[C@H](C)O2)c2c(cc3c(c2O)C(=O)c2c(O)ccc(O)c2C3=O)[C@H]1C(=O)OC,red/green cell ratio (normalised),[10],0.85 (inactive)
same,normalised cell number,[10]; [19],1.07
same,normalised cell number,[10]; [20],0.9
same,activity remaining,[11],96.8% (inactive)
same,luciferase signal,[13],32 AU (inactive)
OCC(O)[C@H]1O[C@@H]2O[C@H](C(Cl)(Cl)Cl)O[C@@H]2[C@H]1O (some centres not stated),red/green cell ratio (normalised),[10],0.83 (inactive)
same,normalised cell number,[10]; [19],1.02
same,normalised cell number,[10]; [20],0.85
same,fold change,[12]; stronger effect = lower value,0.871 (inactive)
same,fold change,[12]; [21],0.819
same,cell count,[12]; [22],8180
same,cell count,[12]; [23],9390
C=CCN=C=S,red/green cell ratio (normalised),[10],0.88 (inactive)
same,normalised cell number,[10]; [19],1.07
same,normalised cell number,[10]; [20],0.93
same,fold change,[12]; stronger effect = lower value,1.01 (inactive)
same,fold change,[12]; [21],0.842
same,cell count,[12]; [22],7390
same,cell count,[12]; [23],7280
same,remaining NAD,[14],10 nM (inactive)
CC(=O)O[C@@H]1CC[C@]2(C)C3CC[C@]4(C)C(=O)CCC4C3CC[C@H]2C1 (some centres not stated),parasite load remaining,[9],51% (inactive)
same,viability,[9],94%
same,red/green cell ratio (normalised),[10],1.18 (inactive)
same,normalised cell number,[10]; [19],0.95
same,normalised cell number,[10]; [20],1.12
same,activity remaining,[11],99.4% (inactive)
CN(C)Cc1c[nH]c2ccccc12,fluorescence slope change,[15],124% (active)
same,survival,[16],7.33 (inactive)
same,parasite load remaining,[9],169% (inactive) and 78.1% (inactive)
same,viability,[9],115% and 79.2%
same,red/green cell ratio (normalised),[10],1.08 (inactive)
same,normalised cell number,[10]; [19],0.84
same,normalised cell number,[10]; [20],0.9
same,fold change,[12]; stronger effect = lower value,0.891 (inactive) and 0.984 (inactive)
same,fold change,[12]; [21],2.07 and 0.28
same,cell count,[12]; [22],8410 and 7970
same,cell count,[12]; [23],9440 and 8100
same,z-score,[17]; [24],-0.265 (inactive)
same,z-score,[17]; [25],0.0463
CC(=O)OCC1=C(C(=O)O)N2C(=O)[C@@H](NC(=O)CCCC(N)C(=O)O)C2SC1 (some centres not stated),inhibition,[1],10.9%
same,score,[2],1.28
same,cytochrome c release ratio,[4],1.12
same,inhibition of aggregation,[5],39.4%
same,glutamate uptake change,[6],3.72%
same,inclusion score,[7],2
same,aggregation suppression score,[8],1.03
same,parasite load remaining,[9],94.5% (inactive)
same,viability,[9],67%
same,red/green cell ratio (normalised),[10],0.94 (inactive)
same,normalised cell number,[10]; [19],1.04
same,normalised cell number,[10]; [20],0.98
same,activity remaining,[11],111% (inactive)
C[C@H]1O[C@H](OC2[C@@H](O)[C@@H](O)C(O)[C@H](O)[C@H]2O)[C@@H](N)C[C@@H]1N=C(N)C(=O)O (some centres not stated),parasite load remaining,[9],61.4% (inactive)
same,viability,[9],141%
same,red/green cell ratio (normalised),[10],1.07 (inactive)
same,normalised cell number,[10]; [19],1
same,normalised cell number,[10]; [20],1.07
same,fold change,[12]; stronger effect = lower value,0.847 (inactive)
same,fold change,[12]; [21],1.18
same,cell count,[12]; [22],8950
same,cell count,[12]; [23],10600
same,z-score,[17]; [24],-0.576 (inactive)
same,z-score,[17]; [25],-0.393
same,luciferase signal,[13],128 AU (inactive)
same,z-score,[18],0.075 (inactive)
